# Abeta yeast res: compounds reversing amyloid beta toxicity in yeast; hit rate 0.063% among 410,000; Potency, µM (doses to about 46.1 µM), usual class: activators; yeast expressing A-beta42, growth rescue, OD600, 48 h; response scale: 0% DMSO, 100% iron-clioquinol control; AID 1347071; also: nearly all actives have a fitted effect of over 55% in size
#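 Yeast A-beta toxicity model in growth medium with pinned compounds, 48 h at 30 C; growth read as absorbance at 600 nm. Normalized to FeCl3/clioquinol equimolar mix (positive) and DMSO (negative).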
# aSyn yeast inh: inhibitors of alpha-synuclein toxicity in yeast; Potency, µM (titrated, usually from 46.1 µM), without a hit: at the highest dose growth rescue (activation), usual class: activators; Yeast expressing alpha-synuclein, growth rescue, BacTiter-Glo, 24 h; hit rate 0.14% among 370,000; also: % of control where 0% means no effect; nearly all actives have a fitted effect of over 65% in size
#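 Screening used galactose-induced yeast with toxic alpha-synuclein levels, exposed to compound for 24 hr at 30 deg C. Cell growth, read with BacTiter-Glo luminescence, gave the measured signal.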
# TDP-43 yeast inh: TDP-43 toxicity inhibition in yeast; TDP-43 expressing yeast growth rescue, BacTiter-Glo, 24 h; Potency, µM (top dose mostly 46.1 µM), for inactives: at the top dose growth rescue (activation), most hits filed as activators; hit rate 1.8% among 410,000; also: % of control where 0% means no effect; nearly all actives have a fitted effect of over 50% in size
#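 Galactose-induced TDP-43 yeast, OD600=0.02, compound pinned; 24 hr, 30 deg C; BacTiter-Glo luminescence for growth. Inhibitors of TDP-43 toxicity read as activators.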
# FUS suppressor: rescues growth of FUS-expressing yeast; S. cerevisiae FUS-expressing, growth rescue, OD600, 24 h; Potency, µM (highest dose often 76.6 µM), most hits filed as activators; hit rate 0.24% among 390,000; AID 1347120;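 also: plate controls were DMSO vehicle for no effect and reference control for full effect; nearly all actives have a fitted effect of over 55% in size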
#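 Absorbance at 600 nm, taken 24hr after compound addition, measured rescue of FUS-yeast growth at 30C. Induction used 2% galactose with seeding at OD 0.005. Controls: CP55940 from 92uM final, DMSO only.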
# Active calls of the source: *; i = inactive; ? = inconclusive; nt = not tested or not shown; [ ] = remark or other dose. Only some compounds are listed: those with a hit (about 2.1% of all), similar ones and a draw of the others. Calls follow the shape of the dose curve; as a rule, active = well fitted curve in the direction sought with a large enough effect; inconclusive = small, poorly fitted or top-dose-only effect, or another doubt; inactive = no such curve, though single readings can be large; an effect the other way counts as inactive or inconclusive. Potency is read from the fitted curve at half-maximal effect.
SMILES,Abeta yeast res,aSyn yeast inh,TDP-43 yeast inh,FUS suppressor
CC(=O)c1sc(NC(=O)c2ccc(Br)o2)nc1C,i,-2%,11µM*,i
Cc1cccnc1NC(=S)Nc1ncccc1C,i,-17%,-19%,i
CC(=O)CC[C@H]1CC[C@]2(CCCN(C(=O)C3CCCCC3)C2)O1,nt,nt,nt,i
COc1ccc([C@H]2CC(=O)C=C(c3ccccc3)C2)cc1OC,i,1%,?,i
COc1cccc(CSc2nnc(CSc3nc4nc(C)cc(C)n4n3)s2)c1,i,2%,20µM*,i
CC1CCC2(CC1)CCN(CCCOC(=O)NCc1ccc(Cl)cc1)C2=O (stereo not given),nt,nt,nt,i
CC1CC(C)CN(C(=O)/C=C/c2ccc([N+](=O)[O-])s2)C1 (stereo not given),i,1%,22µM*,i
CCc1nc2ccc(C(=O)Nc3cc(-c4ccccc4)ccc3OC)cn2c1N(C)CCCc1ccccc1,i,-14%,20µM*,?
Cc1ccccc1C(=O)Nc1cccc(NC(=O)c2ccc(C(C)(C)C)cc2)c1,i,nt,0%,i
Nc1nc(-c2cccs2)c(CC(=O)O)s1,i,0%,5%,i
Cc1ccc(NC(=O)CSc2nc(=O)cc(N)n2-c2ccccc2)cc1,i,3%,6%,?
CC(C)Oc1ccc(C(=O)OCC(=O)NC2CCCCCC2)cc1,i,1%,?,i
COCC(=O)N1CCC(C(=O)NC2CCCc3ccccc32)CC1 (stereo not given),nt,nt,nt,i
CCOc1ccc(Cl)cc1-c1cc(C(=O)NCC2CCCCC2)[nH]n1,i,-1%,14µM*,i
Cc1ccc2nc(N(Cc3cccnc3)C(=O)CCc3ccccc3)sc2c1,i,nt,?,i
CC1=C(c2ccc(C(C)C)cc2)S(=O)(=O)NC1=NCCCN1CCN(c2ccccc2F)CC1,i,nt,1%,i
Cc1ccc(/C=C2\SC(N3CCCCC3)=NC2=O)cc1,i,0%,10µM*,i
O=C1OCC(c2ccccc2)=C1c1ccccc1,i,-2%,18µM*,i
CCn1c(CN2CCCCC2)nc2cc(NC(=O)COc3ccccc3C(C)(C)C)ccc21,i,nt,0%,i
COc1ccc(Cl)cc1Cn1c(C)c(C(=O)N(C)Cc2ccc(F)cc2)sc1=O,i,8%,22µM*,i
CSc1nc(Cl)cc(Nc2ccccc2N)n1,i,9%,10µM*,i
CCNc1nc(N)nc(-c2cc(Cl)ccc2O)n1,i,2%,3.2µM*,i
Oc1ccc(Br)cc1C1C=C(c2ccc3c(c2)OCO3)NC(c2ccc(Br)cc2)N1 (stereo not given),nt,-27%,nt,nt
S=c1[nH]c2ccccc2n2cccc12,11µM*,0%,13µM*,i
O=C(COC(=O)c1cc(Cl)ccc1[N+](=O)[O-])Nc1cccc2ccccc12,i,-2%,20µM*,nt
SMILES,Abeta yeast res,aSyn yeast inh,TDP-43 yeast inh,FUS suppressor
O=S1(=O)CC2c3ccc(F)cc3CN2CN1Cc1ccccc1 (stereo not given),nt,nt,nt,i
Cc1ccc(NS(=O)(=O)c2ccc3[nH]c4c(c3c2)CCCCCC4)cc1Cl,i,-22%,-7%,22µM*
OC(c1ccccc1)(c1ccccc1)C1CCN(CCCNc2ccc(Cl)cc2Cl)CC1,nt,nt,nt,i
CN(C)C(=O)CCc1ccc2c3c([nH]c2c1)[C@]1(CCC2CCCC2)[C@@H](C(=O)N2CCOCC2)C[C@H](CC(=O)NCCC2=CCCCC2)C(=O)N1CC3,i,0%,21%,16µM*
O=C(COC(=O)/C=C/c1c(F)cccc1Cl)NCC1CCCO1 (stereo not given),i,-5%,-9%,i
CCCN(CCC)c1nn2c(=O)c(C(=O)NCc3cc(Br)ccc3OC)cnc2s1,i,nt,12%,i
O=C(COc1ccc2ccccc2c1)NCCn1ccc2ccccc21,?,?,22µM*,?
COC(=O)c1cccc(Cn2ccc3ccc(-c4ccc5ccn(C(=O)c6ccccc6OC)c5c4)cc32)c1,nt,nt,nt,i
CC(/C=N/NC(=O)CSc1ccccn1)=C\c1ccc(C(C)C)cc1,i,8%,20µM*,nt
O=C(NCc1ccccc1)N1CCC(c2nc3ccc(Cl)cc3[nH]2)CC1,nt,nt,nt,i
Nc1ccc2nc(-c3ccc(-c4nc5ccc(N)cc5[nH]4)cc3)[nH]c2c1,?,9%,14µM*,i
CCOC(=O)Cn1cc(C(=O)c2ccco2)c2ccccc21,i,-3%,18µM*,i
CC(C)=NOC(=O)c1ccc(-c2ccccc2)cc1,i,-8%,22µM*,nt
COc1ccc(Cl)cc1NC(=O)CN(C)CC(=O)Nc1ccc(Br)cc1,i,5%,22µM*,i
Cc1ccc(-c2cc(-c3ccccc3)c(C#N)c(N)n2)o1,i,-65%,22µM*,?
Nc1nc(-c2cccs2)c(-c2cccs2)s1,i,-11%,16µM*,i
O=[N+]([O-])c1ccc2nc(CNc3nc(N4CCOCC4)nc4c3ncn4-c3ccsc3)[nH]c2c1,nt,nt,nt,i
Cc1ccc(O)c(-c2cc(-c3ccccc3[N+](=O)[O-])[nH]n2)c1,i,22µM*,?,nt
COCCOC(=O)N(C)C[C@@H]1OCCCC[C@H](C)Oc2ccc(NC(=O)Nc3ccccc3)cc2C(=O)N([C@@H](C)CO)C[C@H]1C,nt,nt,nt,i
Cc1c(C(=O)Nc2cccc(F)c2)oc2c1-c1nn(Cc3c(F)cccc3Cl)cc1CC2,i,nt,6%,i
COc1ccc(C2CC(=O)c3cc(-c4nc(-c5cccc([N+](=O)[O-])c5)cs4)c(=O)n(-c4ccccc4C)c3C2)cc1 (stereo not given),i,nt,2%,i
CN(C)CCN(Cc1ccco1)C(=O)c1cc2c(s1)-c1ccccc1OC2,i,nt,-8%,i
CC1(C)Cc2ccccc2C(/C(=N\Nc2cccc(Cl)c2)C(N)=O)=N1,i,17%,16µM*,?
Nc1cc2nsnc2cc1Br,i,5%,13µM*,nt
COc1cc(-c2coc3c(C(=O)NCc4ccc(OC)c(OC)c4)cccc23)ccc1O,i,?,14µM*,i
SMILES,Abeta yeast res,aSyn yeast inh,TDP-43 yeast inh,FUS suppressor
Cc1cccc(OCCN2CSC(=S)N(C)C2)c1,i,-8%,22%,i
Fc1cccc(F)c1CSc1nc2ccccc2[nH]1,i,-7%,13µM*,i
Cc1cc(C)c2ccc(/C=N/O)nc2c1O,?,13µM*,21%,i
C[C@H]1[C@@H](N)CC[C@@]23CCCN2C(=O)CCC[C@@H]13,nt,nt,nt,i
CC(C)(C)c1ccc(S(=O)(=O)Nc2ccc(C(O)(C(F)(F)F)C(F)(F)F)cc2)cc1,?,-25%,35µM*,?
Cn1c(=O)n(CCc2ccccc2)c(=O)c2c1nc1n2CCN1c1ccc(Cl)cc1,i,nt,11%,i
O=C(CSc1nccn1Cc1ccccc1)Nc1ccc2c(c1)OCO2,i,nt,?,i
N#Cc1cccc(-c2nnc(SCc3ccccc3C#N)o2)c1,i,13%,18µM*,i
